Conditions in all cases: treatment time: 24 h
The test system of test [1] is A549-ACTB-RAB5A. The test can be described thus: lowest phenotypically active concentration; higher = less potent. The essentials: (§1)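 Four wells per concentration (0.3, 1, 3 or 9 µM) were treated for 24 h in each of fifteen gene-edited reporter lines from A549, HepG2 and WPMY1 cells, then imaged live. After normalising live-cell features to solvent control wells, deviation was defined as ≥3 of 4 wells lying past the 95th percentile of control Euclidean distances. Reproducibility was defined as a median replicate Pearson correlation above the 95th percentile of non-replicates. Both had to hold for phenotypic activity.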

The test system of test [2] is A549-GM130-SQSTM1. Described as above. The gist of the method:
as §1

Test [3] concerns A549-ACTB-RAB5A. Description: phenotypically active (imaging signature differs from DMSO and reproducible) at any of 0.3-9 uM (binary (1 = active, 0 = inactive)); higher = active. The gist of the method: as §1
In the next test the test system is A549-CANX-COX4. The description is as above. The gist of the method:
as §1

Test [4] deals with A549-GM130-SQSTM1. The test is described as above. The essentials:
as §1

A further test relates to A549-TP53BP1-CLTA. The description is as above. The essentials: as §1
The test system of test [5] is A549-TUBA1B-RELA. The test is described as above. The gist of the method:
as §1

For test [6], the system named is HepG2-ACTB-RAB5A. The description is as above. The gist of the method: as §1
The next test relates to HepG2-CANX-COX4. The test is described as above. The essentials: as §1
Another test concerns HepG2-GM130-SQSTM1. The test is described as above. The gist of the method:
as §1

The subject of the next test is HepG2-TP53BP1-CLTA. The description is as above. The gist of the method: as §1
In the next test the test system is HepG2-TUBA1B-RELA. The description is as above. The essentials:
as §1

In another test the test system is WPMY1-ACTB-RAB5A. The description is as above. The essentials: as §1
The test system of the next test is WPMY1-CANX-COX4. The test is described as above. The essentials: as §1
Test [7] relates to WPMY1-GM130-SQSTM1. The test is described as above. The essentials:
as §1

The next test deals with WPMY1-TP53BP1-CLTA. The test is described as above. The gist of the method: as §1
A further test concerns WPMY1-TUBA1B-RELA. The test is described as above. The gist of the method: as §1
Test [8] concerns WPMY1-GM130-SQSTM1. Description: lowest phenotypically active concentration; higher = less potent. The essentials: as §1
Test [9] concerns HepG2-ACTB-RAB5A. The description is as above. The essentials: as §1
The subject of test [10] is A549-TUBA1B-RELA. The test is described as above. The gist of the method: as §1

From the supplement of paper PMC7411054 come the findings set out here.

Molecules are shown by their SMILES.

For `CC(C)c1nc(CN(C)C(=O)N[C@H](C(=O)N[C@@H](Cc2ccccc2)C[C@H](O)[C@H](Cc2ccccc2)NC(=O)OCc2cncs2)C(C)C)cs1` [ritonavir], the “lowest phenotypically active concentration” value with A549-ACTB-RAB5A [1] and in the test with A549-GM130-SQSTM1 [2] was 9 µM each time. Besides, the phenotypically active with A549-ACTB-RAB5A [3] was 1 (active); in the test with A549-CANX-COX4, 0 (inactive); in the test with A549-GM130-SQSTM1 [4], 1 (active); in the test with A549-TP53BP1-CLTA it was 0 (inactive); in the test with A549-TUBA1B-RELA [5], 0 (inactive); in the test on HepG2-ACTB-RAB5A [6] it was 0 (inactive). Moreover, the phenotypically active in the test with HepG2-CANX-COX4 was 0 (inactive); in the test on HepG2-GM130-SQSTM1 it was 1 (active); in the test on HepG2-TP53BP1-CLTA it was 0 (inactive); with HepG2-TUBA1B-RELA it was 0 (inactive); in the test on WPMY1-ACTB-RAB5A, 0 (inactive); with WPMY1-CANX-COX4, 0 (inactive). Moreover, the phenotypically active in the test on WPMY1-GM130-SQSTM1 [7], with WPMY1-TP53BP1-CLTA and in the test on WPMY1-TUBA1B-RELA was 0 (inactive) each time.
For the compound `Nc1ccc(N=Nc2ccccc2)c(N)n1` [phenazopyridine], the “lowest phenotypically active concentration” value was ≤ 0.3 µM with A549-ACTB-RAB5A [1], 1 µM in the test on A549-GM130-SQSTM1 [2] and 3 µM in the test on WPMY1-GM130-SQSTM1 [8]. Also, the phenotypically active in the test on A549-ACTB-RAB5A [3] is 1 (active); in the test with A549-CANX-COX4, 0 (inactive); with A549-GM130-SQSTM1 [4] it was 1 (active); with A549-TP53BP1-CLTA, 0 (inactive); in the test with A549-TUBA1B-RELA [5] it was 0 (inactive); in the test with HepG2-ACTB-RAB5A [6] it was 0 (inactive). The phenotypically active with HepG2-CANX-COX4, in the test on HepG2-GM130-SQSTM1, in the test with HepG2-TP53BP1-CLTA, in the test with HepG2-TUBA1B-RELA, in the test with WPMY1-ACTB-RAB5A and in the test on WPMY1-CANX-COX4 was 0 (inactive) throughout. Besides, the phenotypically active in the test on WPMY1-GM130-SQSTM1 [7] was 1 (active); with WPMY1-TP53BP1-CLTA, 0 (inactive); in the test on WPMY1-TUBA1B-RELA, 0 (inactive).
`CCN1/C(=C/C(C)=O)Sc2ccc(O)cc21`: the “lowest phenotypically active concentration” value in the test with A549-ACTB-RAB5A [1] and in the test on HepG2-ACTB-RAB5A [9] was 9 µM each time. Further, the phenotypically active in the test with A549-ACTB-RAB5A [3] is 1 (active); in the test with A549-CANX-COX4, 0 (inactive); with A549-GM130-SQSTM1 [4], 0 (inactive); in the test with A549-TP53BP1-CLTA it was 1 (active); with A549-TUBA1B-RELA [5], 0 (inactive); in the test with HepG2-ACTB-RAB5A [6], 1 (active). The phenotypically active in the test with HepG2-CANX-COX4 was 0 (inactive); with HepG2-GM130-SQSTM1, 0 (inactive); in the test with HepG2-TP53BP1-CLTA it was 0 (inactive); with HepG2-TUBA1B-RELA, 0 (inactive); in the test with WPMY1-ACTB-RAB5A it was 1 (active); with WPMY1-CANX-COX4 it was 0 (inactive). The values for the phenotypically active in the test with WPMY1-GM130-SQSTM1 [7], in the test on WPMY1-TP53BP1-CLTA and in the test on WPMY1-TUBA1B-RELA were 0 (inactive), 1 (active) and 0 (inactive), respectively.
As for `Cc1ccc(NC(=O)c2cccc(C(C)(C)C#N)c2)cc1Nc1ccc2ncn(C)c(=O)c2c1`, the “lowest phenotypically active concentration” value in the test with A549-ACTB-RAB5A [1] is 1 µM; in the test on A549-TUBA1B-RELA [10], 9 µM; with HepG2-ACTB-RAB5A [9], ≤ 0.3 µM; with WPMY1-GM130-SQSTM1 [8], 3 µM. Also, the phenotypically active is 1 (active) in the test on A549-ACTB-RAB5A [3]; 0 (inactive) in the test with A549-CANX-COX4; 0 (inactive) with A549-GM130-SQSTM1 [4]; 1 (active) in the test with A549-TP53BP1-CLTA; 1 (active) in the test on A549-TUBA1B-RELA [5]; 1 (active) in the test with HepG2-ACTB-RAB5A [6]. The phenotypically active in the test on HepG2-CANX-COX4, in the test with HepG2-GM130-SQSTM1, in the test on HepG2-TP53BP1-CLTA, with HepG2-TUBA1B-RELA, with WPMY1-ACTB-RAB5A and with WPMY1-CANX-COX4 was 1 (active) in each case. Besides, the results for the phenotypically active with WPMY1-GM130-SQSTM1 [7], with WPMY1-TP53BP1-CLTA and with WPMY1-TUBA1B-RELA were 1 (active), 1 (active) and 0 (inactive), respectively.
As to `CCOC(=O)c1c2c3c(cccc3[nH]c1=O)C(=O)c1ccccc1-2`, the “lowest phenotypically active concentration” value in the test with A549-ACTB-RAB5A [1] and in the test with A549-GM130-SQSTM1 [2] was 1 µM each time. Moreover, the phenotypically active is 1 (active) in the test on A549-ACTB-RAB5A [3]; 0 (inactive) in the test with A549-CANX-COX4; 1 (active) in the test on A549-GM130-SQSTM1 [4]; 0 (inactive) in the test on A549-TP53BP1-CLTA; 0 (inactive) in the test on A549-TUBA1B-RELA [5]; 0 (inactive) in the test with HepG2-ACTB-RAB5A [6]. Also, the phenotypically active in the test with HepG2-CANX-COX4 is 0 (inactive); in the test on HepG2-GM130-SQSTM1 it was 0 (inactive); in the test on HepG2-TP53BP1-CLTA it was 1 (active); with HepG2-TUBA1B-RELA it was 0 (inactive); with WPMY1-ACTB-RAB5A it was 0 (inactive); in the test on WPMY1-CANX-COX4, 0 (inactive). Moreover, the phenotypically active in the test on WPMY1-GM130-SQSTM1 [7], in the test with WPMY1-TP53BP1-CLTA and in the test on WPMY1-TUBA1B-RELA was 0 (inactive) each time.
